High-throughput results as filed in PubChem BioAssay.
An excerpt weighted towards active compounds, which were near 6.4% of everything screened.
RORg inh: blocks mouse ROR gamma transcriptional activity. P51450. Drosophila S2 Gal4-RORgamma UAS-luciferase reporter, 20 h. AID 2551. 310,000 compounds, 5.4% hits. Potency, µM (highest dose often 53.6 µM), inactives show at the top dose activity change, negative = inhibition, most hits filed as inhibitors; further: nearly all actives have a fitted effect of over 60% in size
Target sequence (P51450 whole entry, looked up, the tested form may be a part): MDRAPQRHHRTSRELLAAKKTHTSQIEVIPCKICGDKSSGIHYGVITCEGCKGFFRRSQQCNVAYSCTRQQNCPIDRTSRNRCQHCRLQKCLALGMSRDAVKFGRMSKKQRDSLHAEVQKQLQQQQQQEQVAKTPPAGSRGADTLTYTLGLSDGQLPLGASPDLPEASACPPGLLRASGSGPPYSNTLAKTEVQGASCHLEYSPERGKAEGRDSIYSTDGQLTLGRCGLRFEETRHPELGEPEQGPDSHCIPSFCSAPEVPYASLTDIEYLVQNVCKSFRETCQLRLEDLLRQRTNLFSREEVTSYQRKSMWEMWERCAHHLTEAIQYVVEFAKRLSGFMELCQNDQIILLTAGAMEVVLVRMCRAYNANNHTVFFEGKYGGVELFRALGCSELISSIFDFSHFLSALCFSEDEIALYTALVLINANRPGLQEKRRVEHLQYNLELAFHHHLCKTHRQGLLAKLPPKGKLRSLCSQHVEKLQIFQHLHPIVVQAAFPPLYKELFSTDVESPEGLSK
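In this cell-based reporter format, copper sulfate (700 uM final) drives Gal4–ROR gamma fusion expression from a metallothionein promoter in Drosophila Schneider cells; compounds preincubated 1 hr, reporter read after 20 hr at ambient temperature.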
KinaseGlo FLuc: counter-screen: inhibitors of Kinase-Glo firefly luciferase; Q27757; Kinase-Glo luciferase, ATP luminescence, 8 min; Potency, µM (titrated, usually from 38.3 µM), for inactives: top-dose activity change, negative = inhibition, usual class: inhibitors; 200,000 compounds, 0.28% hits; further: nearly all actives have a fitted effect of over 60% in size
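Inhibition of Kinase-Glo luciferase light generation was assessed at 10 uM ATP in pH 7.2 imidazole buffer, with luminescence measured after eight minutes at ambient temperature.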
Gal4-VP16 FLuc: counter-screen for ROR gamma inhibitors: Gal4-VP16 reporter | Drosophila S2 Gal4-VP16 UAS-luciferase, luminescence, 20 h | Potency, µM (series often up to 53.6 µM), for the others: top-dose activity, negative = inhibition, actives largely listed as inhibitors | 310,000 compounds, 3.5% hits;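 further: Gal4-VP16 expression switched on by copper sulfate through the metallothionein promoter; nearly all actives have a fitted effect of over 50% in size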
* = called active by the depositor; [ ] = another dose, or the depositor's remark. The call rests on the fitted dose curve; in most records, active means well fitted curve in the direction sought with a large enough effect; inconclusive means small, poorly fitted or top-dose-only effect, or another doubt; inactive means no such curve, though single readings can be large; an effect the other way counts as inactive or inconclusive. On the % scale 0 is the no-effect control and ±100 the full control effect; potency means the concentration at half of the fitted maximal effect.

For S=c1[nH]nc(COc2ccccc2)n1/N=C/c1c(Cl)cccc1Cl the results were RORg inh 3.5µM* and Gal4-VP16 FLuc -29%.
`CCn1c(O)c(/C=C/C=C/C=Nc2ccccc2)sc1=S` gave RORg inh 6%, KinaseGlo FLuc -11% and Gal4-VP16 FLuc 0%.
Screening CCC(C)NC(=O)c1nc2c(nnn2Cc2ccccc2Cl)c(=O)[nH]1 (configuration not stated) returned RORg inh -19%, KinaseGlo FLuc -3% and Gal4-VP16 FLuc 0%.
For C/C(=N/NC(=O)Cc1cccs1)c1ccco1 the results were RORg inh -20%, KinaseGlo FLuc 9% and Gal4-VP16 FLuc -4%.
Screening NNc1nc(-c2ccccc2)c2ccccc2n1 returned RORg inh 7.9µM*, KinaseGlo FLuc 0% and Gal4-VP16 FLuc inconclusive.
`C=CCOC(=O)N[C@H](c1cccc(C(F)(F)F)c1)C(C(C)=O)C(C)=O` gave RORg inh -8%, KinaseGlo FLuc 4% and Gal4-VP16 FLuc 6%.
Screening CC(C(=O)c1ccccc1)[n+]1cccc(C(N)=O)c1 (configuration not stated) returned RORg inh 5% and Gal4-VP16 FLuc 11%.
Screening CCOC(=O)c1c(/N=C/C2=C(O)CC(C)(C)CC2=O)sc(C(C)=O)c1C returned RORg inh 1%, KinaseGlo FLuc -2% and Gal4-VP16 FLuc -13%.
Screening CCOC(=O)[C@@H]1[C@H]2COc3cc(OC)ccc3[C@@H]2N2C(=O)N(c3ccc(Br)cc3)C(=O)[C@@]12C returned RORg inh 7.9µM* and Gal4-VP16 FLuc -3%.
CCOC(=O)C1=C(CS(=O)(=O)c2ccccc2)NC(=O)NC1c1cc(OC)c(O)c(OC)c1 (configuration not stated) was read as RORg inh -1% and Gal4-VP16 FLuc -6%.
`COC(=O)c1ccc2c(c1)C(C)(C)C(/C=C/c1ccccc1O)=[N+]2C` gave RORg inh 41%, KinaseGlo FLuc 4.5µM* and Gal4-VP16 FLuc -6%.
For O=C(CN(C(=O)c1csnn1)c1ccc2c(c1)OCCO2)NCc1ccc(F)cc1 the results were RORg inh 2% and Gal4-VP16 FLuc -9%.
`CCc1nc2ccccc2n1CC1CC1(Cl)Cl` (configuration not stated) gave RORg inh 7.1µM*, KinaseGlo FLuc 6% and Gal4-VP16 FLuc -2%[10 µM].
C[C@@H]1NC(=O)N(CCCn2ccnc2)C1=O was read as RORg inh -7% and Gal4-VP16 FLuc 2%.
Screening Cc1c(CC(=O)NCCCCCC(=O)O)c(=O)oc2cc3c(cc12)CCC(C)(C)O3 returned RORg inh 14% and Gal4-VP16 FLuc 0%.
For O=[N+]([O-])c1ccc(Sc2cc[n+]([O-])c3ccccc23)c([N+](=O)[O-])c1 the results were RORg inh 11µM* and Gal4-VP16 FLuc 18µM*.
`COc1ccccc1-n1cnc2cc(NCc3ccccc3O)ccc21` gave RORg inh 1% and Gal4-VP16 FLuc 0%.
Cc1ccc(/C=N/NC(=S)N2CCOCC2)cc1 was read as RORg inh 0.56µM*, KinaseGlo FLuc -6% and Gal4-VP16 FLuc 0.89µM*.
For O=C(N/N=C1/C[C@@H](O)[C@@H](O)[C@@H]2[C@@H]3C(=O)N(c4cccc(Oc5ccccc5)c4)C(=O)[C@H]3CC[C@H]12)OCc1ccccc1 the results were RORg inh 8%[10 µM] and Gal4-VP16 FLuc 7%[10 µM].
Screening COc1ccccc1/C=C/C=N/NC(=O)c1cccs1 returned RORg inh 7.9µM* and Gal4-VP16 FLuc inconclusive.
COC(=O)/C=C/CC(C)OS(N)(=O)=O (configuration not stated) was read as RORg inh -24% and Gal4-VP16 FLuc -5%.
For CC(=O)OCC1OC(C#CC2=CCCCC2)C=CC1OC(C)=O (configuration not stated) the results were RORg inh 13%[10 µM] and Gal4-VP16 FLuc 8%[10 µM].
For Cc1ccc(Nc2nc(-c3cccs3)cs2)nc1 the results were RORg inh 11µM*, KinaseGlo FLuc -9% and Gal4-VP16 FLuc 13µM*.
`S=C(NCCc1cccc(Cl)c1)NCc1ccccc1` gave RORg inh 8.9µM* and Gal4-VP16 FLuc inconclusive.
Screening O=C(Nc1ccccc1)N1CC2(CCN(S(=O)(=O)c3ccccc3)CC2)C1 returned RORg inh 23%, KinaseGlo FLuc -3% and Gal4-VP16 FLuc inconclusive.
CCCCN1CN(Cc2ccco2)CNC1=S was read as RORg inh 13µM*, KinaseGlo FLuc 1% and Gal4-VP16 FLuc inconclusive.
COc1cc(NC(=O)c2cc(C)no2)cc(OC)c1OC was read as RORg inh -30% and Gal4-VP16 FLuc 0%.
`O=[N+]([O-])c1cccc(-c2ccc(/C=N/n3c(-c4ccccc4)n[nH]c3=S)o2)c1` gave RORg inh -27%, KinaseGlo FLuc 1% and Gal4-VP16 FLuc 10µM*.
`NC1=NC[C@H](Cc2ccc(O)cc2)N1CCc1cccc(F)c1` gave RORg inh -10% and Gal4-VP16 FLuc 0%.
`N#Cc1cccc(-c2nc(NCc3cccnc3)c3ccccc3n2)c1` gave RORg inh -39% and Gal4-VP16 FLuc 0%.
C/C(=N\N=C(/N)SC1CC(=O)N(c2ccccc2)C1=O)c1cccs1 (configuration not stated) was read as RORg inh inconclusive, KinaseGlo FLuc -3% and Gal4-VP16 FLuc 4%.
For O=C(c1ccc(-c2ccccc2)cc1)c1ccc([N+](=O)[O-])cc1 the results were RORg inh 32% and Gal4-VP16 FLuc 3%.
Screening COc1ccc(-n2ccnc2CN2CCCC(CO)(Cc3cccc(OC)c3)C2)cc1 (configuration not stated) returned RORg inh 11µM* and Gal4-VP16 FLuc -9%.
Screening Cc1cc(C)c2c(NC(=S)NC(=O)c3ccccc3)nn(C)c2n1 returned RORg inh 1.4µM*, KinaseGlo FLuc 0% and Gal4-VP16 FLuc 5µM*.
Screening Cc1cnc(CNc2ccnc(-c3ccccc3C(F)(F)F)n2)cn1 returned RORg inh 0% and Gal4-VP16 FLuc -1%.
`COc1ccc(-c2ccccc2C2C3C=CCCC3(C)C(=O)N2Cc2ccccc2)cc1` (configuration not stated) gave RORg inh inconclusive and Gal4-VP16 FLuc -12%.
Cc1ccc(S(=O)(=O)N2CCOCC2)cc1N/N=C(\C#N)c1nc2ccccc2[nH]1 was read as RORg inh inconclusive and Gal4-VP16 FLuc 12%.
`COC(=O)c1ccc(CSc2nnc(SCc3ccc(C(=O)OC)o3)s2)o1` gave RORg inh -9%, KinaseGlo FLuc -1% and Gal4-VP16 FLuc 2%.
COc1ccc(C(=O)NC(C)c2nc3ccccc3[nH]2)cc1OC (configuration not stated) was read as RORg inh -8%, KinaseGlo FLuc -1% and Gal4-VP16 FLuc -4%.
For COc1ccc(Br)cc1/C=N/NC(=O)c1ccc(COc2ccc3c(c2)CCC3)o1 the results were RORg inh -20%, KinaseGlo FLuc -4% and Gal4-VP16 FLuc -12%.
`O=C(C[n+]1ccccc1)N/N=C/c1ccccc1C(F)(F)F` gave RORg inh 22% and Gal4-VP16 FLuc -4%.
